Inconclusive results are not listed. Entries that show only a call come without a potency. Values without a mark were called inactive. The source made the active and inactive calls. Calls come from the whole dose curve; as a rule, active = well fitted curve in the direction sought with a large enough effect; inconclusive = small, poorly fitted or top-dose-only effect, or another doubt; inactive = no such curve, though single readings can be large; an effect the other way counts as inactive or inconclusive.
Assays:
[1] = target: Cellular tumor antigen p53 (Homo sapiens) (UniProt P04637); assay: Primary qHTS for small molecule compounds that upregulate eGFP-tagged delta133p53alpha (in N-terminal) cells. (AID 2060322); details: NCI-H358 eGFP-delta133p53alpha fluorescence, 24 h; activation: stronger effect = higher value; note: nearly all actives have a fitted effect of over 75% in size; note: potency is the fitted concentration of half-maximal effect;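 for activation: cells pre-induced with doxycycline then dosed without doxycycline; series mostly up to about 56 µM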
Chain of Cellular tumor antigen p53 (Homo sapiens) (P04637 whole entry, looked up): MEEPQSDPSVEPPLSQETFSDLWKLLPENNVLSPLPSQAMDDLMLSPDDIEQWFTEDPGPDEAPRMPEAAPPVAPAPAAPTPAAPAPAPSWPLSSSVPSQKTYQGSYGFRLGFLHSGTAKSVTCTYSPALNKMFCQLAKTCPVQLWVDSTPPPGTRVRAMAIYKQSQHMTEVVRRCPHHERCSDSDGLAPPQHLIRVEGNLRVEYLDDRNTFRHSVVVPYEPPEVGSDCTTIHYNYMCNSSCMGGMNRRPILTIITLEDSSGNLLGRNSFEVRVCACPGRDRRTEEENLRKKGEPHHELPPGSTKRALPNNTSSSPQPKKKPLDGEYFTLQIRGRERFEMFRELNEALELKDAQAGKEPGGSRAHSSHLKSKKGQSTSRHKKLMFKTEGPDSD
Outline: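 NCI-H358 cells pre-induced 24 h with 10 ng/ml doxycycline for eGFP-delta133p53alpha, plated dox-free and exposed 24 h at 37C to titrated compounds. Fixed, Hoechst-stained; gated GFP peak intensity by laser scanning cytometry, normalized to DMSO (0%) and 57.5 uM 5-azacytidine (100%).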

[2] = target: Aldehyde dehydrogenase, mitochondrial (Homo sapiens) (UniProt P05091); assay: qHTS for Inhibitors of the Aldehyde Dehydrogenase Family (ALDH2) Primary screen (AID 2061308); note: nearly all actives have a fitted effect of over 55% in size
[3] = target: Retinaldehyde dehydrogenase 3 (Homo sapiens) (UniProt P47895); assay: qHTS for Inhibitors of the Aldehyde Dehydrogenase Family (ALDH1A3) Primary screen (AID 2061315)

Structure (SMILES) | activation [1] [%] | Potency [2] | Potency [3] | Potency [1] | activity change, negative = inhibition [2] | activity change, negative = inhibition [3]
OC[C@H]1O[C@@H](OC[C@H]2O[C@@H](OC/C=C/c3ccccc3)[C@H](O)[C@@H](O)[C@@H]2O)[C@@H](O)[C@@H]1O | 20.5 | inactive | inactive | – | – | –
C[C@@H]1CC[C@]2(C(=O)O)CC[C@]3(C)C(=CCC4[C@@]5(C)CC[C@H](O)C(C)(C)C5C(O)C[C@]43C)[C@@H]2[C@]1(C)O (stereo partly specified) | 0.893 | inactive | inactive | – | – | –
CCC(C)/C=C(C)/C=C/C1=CC2=C(Cl)C(=O)C(C)(OC(C)=O)C(=O)C2=CN1C1CCCCN(C(CCC(N)=O)C(=O)O)C1=O (stereo unspecified) | 2.68 | inactive | inactive | – | – | –
CC(O)C1NC(=O)C2CCCN2C1=O (stereo unspecified) | -25.2 | inactive | inactive | – | – | –
CC1(C)SC2C(NC(=O)[C@H](C(=O)O)c3ccsc3)C(=O)N2C1C(=O)O (stereo partly specified) | 3.67 | inactive | inactive | – | – | –
COc1cc(C2c3cc(O)c(OC)cc3CC(CO)C2CO)ccc1O (stereo unspecified) | 8.93 | inactive | inactive | – | – | –
CC1=C(C(=O)O)/C(=C\CO[C@@H]2O[C@H](CO)[C@@H](O)[C@H](O)[C@H]2O)C(OC(=O)/C=C\c2ccc(O)cc2)C1 (stereo partly specified) | 8.93 | inactive | inactive | – | – | –
COc1ccc(C(OC2OC(CO)C(O)C(O)C2O)C(C)O)cc1 (stereo unspecified) | 9.82 | inactive | inactive | – | – | –
CC(=O)N[C@H]1CCN(c2ccc(C3=NOC(CN[S+](=O)([O-])C(C)C)C3)cc2F)C1 (stereo partly specified) | 11.7 | inactive | inactive | – | – | –
C=C1C(=O)O[C@@H]2[C@H]3C(C)=CC(=O)C3=C(C)CC[C@@H]12 | – | inactive | inactive | 10.7 µM (active) | – | –
CC1CCCC2OC2C(=O)c2c(O)cc(O)cc2CC(=O)O1 (stereo unspecified) | 16 | inactive | inactive | – | – | –
CC1=C(CCC(C)CC(=O)O)[C@@]2(C)CCCC(C)(C)C2CC1=O (stereo partly specified) | -29.5 | inactive | inactive | – | – | –
COc1ccccc1[C@@H]1C2=C(CC(C)(C)CC2=O)Nc2n[nH]c(C(F)(F)F)c21 | 9.67 | inactive | inactive | – | – | –
Cc1ccc(C(C)C)c(O[C@@H]2O[C@H](CO)[C@@H](O)[C@H](O)[C@H]2O)c1 | -1.53 | inactive | inactive | – | – | –
Cc1cn2cc(CC(=O)N3CCC4(CC3)CN(Cc3ccc(-n5nccn5)cc3Cl)C4)nc2s1 | -8.93 | inactive | inactive | – | – | –
C=C(C)C1=C[C@@]2(C)C(=CC1=O)CC[C@@H](O)[C@@H]2C | 22.1 | inactive | inactive | – | – | –
COc1ccc(C#Cc2ccc(C(=O)N3CCC[C@@H](O)C3)c(F)c2)cc1 | -8.04 | inactive | inactive | – | – | –
O=C(O)[C@H]1Cc2ccccc2CN1 | 6.21 | – | – | – | 6.47% [at 5.59 µM] | -14.2% [at 5.59 µM]
C[C@@H]1C[C@H]2O[C@@]3(O[C@@H]2C(C)(C)O)C(O)[C@@]2(C)C4CCC5C(C)(C)[C@@H](O[C@H]6OC[C@H](O)[C@@H](O)[C@@H]6O)CC[C@@]56C[C@@]46CC[C@]2(C)C13 (stereo partly specified) | -26.7 | inactive | inactive | – | – | –
CC1(C)CC[C@]2(C(=O)O[C@@H]3O[C@H](CO)[C@@H](O)[C@H](O)[C@H]3O)CC[C@]3(C)C(=CCC4[C@@]5(C)CC[C@H](O[C@@H]6O[C@H](C(=O)O)[C@@H](O)[C@H](O)[C@H]6OC6OC(CO)C(O)C(O)C6O)C(C)(C)C5CC[C@]43C)[C@@H]2C1 (stereo partly specified) | -5.36 | inactive | inactive | – | – | –
CC(C)OC(=O)N1CCC(Oc2ncnc3c2cnn3-c2ccc(S(C)(=O)=O)cc2F)CC1 | 4.3 | inactive | inactive | – | – | –
COc1ccc([C@@]2(O)c3c(ccc(CC=C(C)C)c3O)NC(=O)[C@@H]2OC)cc1 | -19.1 | inactive | inactive | – | – | –
CC1=C2C(=O)C=C(CO)C2[C@H]2OC(=O)[C@H](C)[C@@H]2[C@@H](OC(=O)Cc2ccc(O)cc2)C1 (stereo partly specified) | -11.6 | inactive | inactive | – | – | –
CC1CCC2(NC1)OC1C(O)C3C4CCC5CC(O[C@@H]6O[C@H](CO)[C@@H](O)[C@H](O)[C@H]6O[C@@H]6O[C@@H](C)[C@H](O)[C@@H](O)[C@H]6O)CCC5(C)C4CCC3(C)C1C2C (stereo partly specified) | -15.3 | inactive | inactive | – | – | –
C=C(CCO)C(=O)OCC1OCC(OC(=O)C(=C)CCO[C@@H]2O[C@H](CO)[C@@H](O)[C@H](O)[C@H]2O)C(O)C1O (stereo partly specified) | -8.4 | inactive | inactive | – | – | –
CC(O)CO[C@@H]1O[C@H](CO)[C@@H](O)[C@H](O)[C@H]1O (stereo partly specified) | -4.58 | inactive | inactive | – | – | –

Structure (SMILES) | activation [1] [%] | Potency [2] | Potency [3] | Potency [1] | activity change, negative = inhibition [2] | activity change, negative = inhibition [3]
Cn1c(=O)c(F)c(Nc2ccc(I)cc2F)c2c(=O)n(CC(O)CO)cnc21 (stereo unspecified) | 14.3 | inactive | inactive | – | – | –
C=CC(C)(O)CC/C=C(\C)C(=O)O[C@@H]1[C@@H](O)[C@H](OC(C)(C=C)CC/C=C(\C)C(=O)O)O[C@H](CO)[C@H]1OC(=O)/C(C)=C/CCC(C)(O)C=C (stereo partly specified) | 9.92 | inactive | inactive | – | – | –
COc1cccc2c1CCC[C@H]2CN(C)CCc1ccc2ccoc2c1 | -3.57 | inactive | inactive | – | – | –
CC[C@@H](O)C[C@@H]1C(C)=C[C@@H]2CCCC[C@@H]2[C@@]1(C)C(=O)O | -6.87 | inactive | inactive | – | – | –
CC(C)=CC/C=C(\C)[C@H]1CC[C@]2(C)[C@@H]1[C@H](O)C[C@@H]1[C@@]3(C)CC[C@H](O)C(C)(C)[C@@H]3[C@@H](O[C@@H]3O[C@H](CO)[C@@H](O)[C@H](O)[C@H]3O)C[C@]12C | 1.67 | inactive | inactive | – | – | –
CC(=O)N[C@H]1[C@H](O[C@H]2CC[C@@]3(C)C(CC[C@]4(C)C3CC=C3C5CC(C)(C)CC[C@]5(C(=O)O)[C@H](O)C[C@]34C)C2(C)C)O[C@H](CO[C@@H]2OC[C@H](O)[C@H](O)[C@H]2O[C@@H]2OC[C@@H](O)[C@H](O)[C@H]2O)[C@@H](O)[C@@H]1O (stereo partly specified) | -19.1 | inactive | inactive | – | – | –
C[C@H]1[C@H](C)CC[C@]2(C(=O)O)CC[C@]3(C(=O)O)C(=CCC4[C@@]5(C)CC[C@H](O[C@@H]6O[C@@H](C)[C@H](O)[C@@H](O)[C@H]6O)C(C)(C)C5CC[C@]43C)[C@H]12 (stereo partly specified) | -4.58 | inactive | inactive | – | – | –
C=C1C[C@]23C[C@H]1CC[C@H]2[C@@]12C=C[C@H](O)[C@@](C)(C(=O)O1)[C@H]2[C@@H]3C(=O)O | -28.2 | inactive | inactive | – | – | –
C=C1CC2(C(=O)O)CC1CCC2C1(C)CCCC2(C)C(=O)OC(O)C21 (stereo unspecified) | -6.87 | inactive | inactive | – | – | –
C=C1/C(=C/C=C2\CCC[C@]3(C)[C@@H]([C@@H](C)OCCC(O)(CC)CC)CC[C@@H]23)C[C@@H](O)C[C@@H]1O | -5 | inactive | inactive | – | – | –
CC1=C(CC/C(C)=C/C(=O)O)[C@@]2(C)CCCC(C)(C)C2CC1=O (stereo partly specified) | 6.25 | inactive | inactive | – | – | –
C[C@@H]1O[C@@H](OC2C(O[C@H]3[C@H](O[C@H]4CC[C@@]5(C)C(CC[C@]6(C)C5CC=C5C7CC(C)(C)CC(O)[C@]7(C)CC[C@]56C)C4(C)C)O[C@H](C(=O)O)[C@@H](O)[C@@H]3O)OC(CO)C(O)C2O)[C@H](O)[C@H](O)[C@H]1O (stereo partly specified) | -6.11 | inactive | inactive | – | – | –
COc1cc2c(cc1OC)[C@@H]1[C@H](O)[C@@H](OC)C=C3CCN(C2)[C@H]31 | – | inactive | inactive | 16.6 µM (active) | – | –
O=C(O)Cc1cc(I)c(Oc2ccc(O)c(I)c2)c(I)c1 | 2.39 | inactive | inactive | – | – | –
O=C(O)CCc1cc2ccoc2cc1O[C@@H]1O[C@H](CO[C@@H]2OC[C@](O)(CO)[C@H]2O)[C@@H](O)[C@H](O)[C@H]1O | -11.5 | inactive | inactive | – | – | –
C=C(C)C1CCC(C)C12CC(O)C1(C)OC1C2OC(=O)C(N)CCC(=O)O (stereo unspecified) | -6.11 | inactive | inactive | – | – | –
NC1CCCCN(c2c(F)cc3c(=O)c(C(=O)O)cn(C4CC4)c3c2Cl)C1 (stereo unspecified) | -8.59 | inactive | inactive | – | – | –
CCC/C=C1\OC(=O)C2=C1CCC(O)C2O (stereo unspecified) | 12.2 | inactive | inactive | – | – | –
COC1CCCC/C(C)=C/C2C=C(C)C(C)C3C(CC(C)C)NC(=O)C23C(=O)C1 (stereo unspecified) | -5.34 | inactive | inactive | – | – | –
CCOc1cn(-c2ccc(F)cc2C)nc1C(=O)Nc1ccc(Oc2ccnc3cc(OC)c(OC)cc23)c(F)c1 | 12.5 | inactive | inactive | – | – | –
CCC(C)/C=C(C)/C=C/C1=CC2=C(Cl)C(=O)C(C)(OC(C)=O)C(=O)C2=CN1CCCC(=O)O (stereo unspecified) | 0.763 | inactive | inactive | – | – | –
CC(=O)O[C@H]1C[C@@]2(C)[C@@H](CC[C@H]3[C@@]4(C)C=CC(=O)[C@@H](C)[C@@H]4[C@H](OC(C)=O)C(=O)[C@@]32C)/C1=C(\CCC=C(C)C)C(=O)O | -16 | inactive | inactive | – | – | –
C[C@@H]1C[C@H](O)/C=C/[C@H](O)[C@@H](O)CC(=O)O1 | -9.92 | inactive | inactive | – | – | –
COc1cc(F)c(C(C)C)cc1-c1ccc(C(F)(F)F)cc1CN1C(=O)OC(c2cc(C(F)(F)F)cc(C(F)(F)F)c2)C1C (stereo unspecified) | -6.68 | inactive | inactive | – | – | –
COc1ccc(Oc2c(Cl)cnn(C3c4ccccc4-c4ccccc43)c2=O)cc1 | 13.4 | inactive | inactive | – | – | –
O=C(O)[C@H]1CCCC[C@H]1C(=O)N1CCc2ccccc2[C@H]1CN1C(=O)c2ccccc2C1=O | -3 | inactive | inactive | – | – | –

From PubChem BioAssay (NCATS)
